RGS4 inhibitor: Inhibitors of Regulator of G Protein Signaling (RGS) 4: qHTS; Regulator of G-protein signaling 4 (Homo sapiens), P49798; Transcreener GDP fluorescence polarization, RGS4-accelerated GTP hydrolysis; Potency, µM (series often up to 114 µM), for the others: at the top dose activity change, negative = inhibition, actives largely listed as inhibitors; 390,000 tested, 0.039% active; note: potency is the fitted concentration of half-maximal effect; % is set by controls: 0 for no effect and ±100 for the full control effect; nearly all actives have a fitted effect of over 75% in size
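MLSMR compounds (23 nl, pin-transferred) preincubated 10 min at room temperature with a 500nM (2x) first reagent, then RGS4 at 900nM (2x) plus Transcreener GDP mix added; fluorescence polarization (620/688 nm) read before and after 90 min at 30 °C.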
PTHR1 agonist: qHTS for PTHR1 Agonists: Primary Screen; HEK293 GP2 PTHR1 cells, GloSensor cAMP luminescence, 1 h; Potency, µM (doses to about 115 µM), for inactives: at the highest dose activation, most hits filed as activators; 410,000 tested, 0.075% active; AID 743266, 2014; note: potency is the fitted concentration of half-maximal effect; nearly all actives have a fitted effect of over 55% in size
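HEK-293-derived GP2 cells expressing PTHR1 and a GloSensor cAMP reporter, 3,000/well, plated overnight, given luciferin plus IBMX (each 0.5 mM as added) for 1 h at 37 °C, then compound for 1 h at 37 °C. Luminescence was read after 15 min at room temperature.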
B2AR arrestin: qHTS assay of beta-arrestin-biased ligands of beta2-adrenergic receptor; Beta-2 adrenergic receptor (Homo sapiens), P07550; beta-arrestin recruitment to beta2AR, cell-based reporter; Potency, µM (highest dose often 46.1 µM), for inactives: at the highest dose activation, most hits filed as activators; 330,000 tested, 0.02% active;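 note: potency is the fitted concentration of half-maximal effect; 0% = DMSO controls and full agonism = EC100 isoproterenol or metaproterenol; nearly all actives have a fitted effect of over 65% in size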
D3 antag: qHTS of D3 Dopamine Receptor Antagonist: qHTS; 360,000 tested, 2.5% active; AID 652054, 2013; D(3) dopamine receptor (Homo sapiens), P35462; D3R cells, DiscoveRx beta-arrestin luminescence, antagonist mode; stronger effect = lower value; max response, negative = inhibition, %; in the data active = max response below about -50%; inconclusive = no clear call, values can overlap the other calls; note: % is set by controls: 0 for no effect and ±100 for the full control effect
Target sequence (P35462 whole entry, looked up): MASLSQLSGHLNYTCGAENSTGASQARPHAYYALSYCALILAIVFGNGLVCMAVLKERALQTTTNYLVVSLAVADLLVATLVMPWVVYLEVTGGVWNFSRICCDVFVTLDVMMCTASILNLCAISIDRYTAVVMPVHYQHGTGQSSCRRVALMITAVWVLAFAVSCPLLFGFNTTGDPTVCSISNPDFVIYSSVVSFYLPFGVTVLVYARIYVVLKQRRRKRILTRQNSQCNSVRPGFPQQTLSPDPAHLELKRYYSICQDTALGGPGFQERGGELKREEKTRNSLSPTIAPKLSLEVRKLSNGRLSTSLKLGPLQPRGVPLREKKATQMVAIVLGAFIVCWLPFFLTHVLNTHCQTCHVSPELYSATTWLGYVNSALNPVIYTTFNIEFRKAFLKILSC
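Cells expressing the human receptor were seeded at 1500 cells/well, incubated overnight at 37 degrees C in 5% CO2, then exposed to library compounds with dopamine controls for 90 minutes at 37 degrees C before luminescent detection.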
BRCA1 expr up: qHTS Assay to Identify Small Molecule Activators of BRCA1 Expression; AID 624202, 2012; Potency, µM (series often up to 46.1 µM), inactives show top-dose activation, hits mostly activators; 380,000 tested, 1.1% active; MCF7-BRCA1-FFLuc reporter, luminescence, 48 h; response scale: scaled: vehicle 0%, 10 µM genistein 100%; note: potency is the fitted concentration of half-maximal effect; nearly all actives have a fitted effect of over 80% in size
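MCF7 cells carrying a BRCA1-firefly luciferase reporter (2000 cells/well, phenol-red free MEM) were attached for 2 h at 37 °C, then given compounds for 48 h. Luminescence was read 15 min after luciferase reagent; activity normalized to genistein (10 microM) and DMSO.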
DRD3 agonist: qHTS of D3 Dopamine Receptor Agonist: qHTS; 410,000 tested, 0.58% active; AID 652048, 2013; D3R DiscoveRx beta-arrestin cells, luminescence, 90 min; max activation, %; in the data active = max activation above about 30%; note: 0% is about no effect
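Cells at 1500/well, incubated overnight, then treated with pinned compounds (dopamine as control) for 90 min at 37 degrees C. DiscoveRx reagent added for 30 - 60 minutes at room temperature; luminescence read.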
* hit, by the source's call; i = inactive; u = inconclusive; x = no result shown; ! = not active in a repeat; [ ] = another dose, or the depositor's remark. Hits are enriched below; roughly 3.7% of the tested compounds scored in any of these assays. Unless noted, calls come from the whole dose curve; as a rule, active = well fitted curve in the direction sought with a large enough effect; inconclusive = small, poorly fitted or top-dose-only effect, or another doubt; inactive = no such curve, though single readings can be large; an effect the other way counts as inactive or inconclusive.

SMILES	RGS4 inhibitor	PTHR1 agonist	B2AR arrestin	D3 antag	BRCA1 expr up	DRD3 agonist
O=C(Nc1ccc2c(c1)OCO2)Nc1ccc(F)cc1F	30%	-36%	5%	-11	3.2µM*	1
C[C@@H]1CN([C@@H](C)CO)S(=O)(=O)c2ccc(/C=C/c3ccccc3)cc2O[C@@H]1CN(C)Cc1ccc(C(=O)O)cc1	x	-27%	x	9	4%	38*
CC1CCCCN1c1c(S(=O)(=O)c2ccc(Cl)cc2)cnc2ccccc12 (stereo unspecified)	-25%	-12%	x	x	x	-12
Cc1ccc(-c2nn(-c3ccccc3)cc2/C=N/O)cc1	-2%	-9%	0%	-53*	-37%	-6
Cn1c(NCC2CCCCC2)nc2cc(-c3ccsc3)sc2c1=O	x	-18%	x	-51*	-20%	4
CCN(CC)C(=O)c1sc2nc(-c3ccc(OC)cc3)cn2c1C	6%	-18%	-1%	11	2.8µM*	-1
Cn1cc(C(=O)N/N=C/c2ccc(Br)c([N+](=O)[O-])c2)c2ccccc21	-21%	-10%	0%	-67*	-95%	-21
C[C@H](NC(=O)c1nc[nH]c1C(=O)NC(c1ccccc1)c1ccccc1)C(=O)OC(C)(C)C	-3%	-61%	0%	-56*	-73%	0
COc1cc2c(cc1OC(C)=O)C(=O)CCCC2	x	-4%	x	0	19%	-8
Cc1cccc(NC(=O)NC2COc3ccccc3C2)c1C (stereo unspecified)	-4%	i	x	x	x	-9
O=C(Nc1ccc(OCc2ccccc2)cc1)c1ccccc1	8%	0%	0%	12	76%	3
Cc1ccccc1N1CCN(Cc2ccc(Br)o2)CC1	-45%	i	1%	-58*	-13%	-6
O=C1Nc2ccccc2C1=Nc1ccc2[nH]c3ccccc3c2c1	u	-23%	x	-7	-11%	1
O=C1COc2ccc(C(=O)COc3ccc([N+](=O)[O-])cc3)cc2N1	15%	i	0%	-7	-3%	6
O=C(NCc1cccs1)Nc1ccc(Cl)cc1	4%	-14%	-1%	35	10µM*	-13
CC(C)(C)OC(=O)N1CCC(c2c(C(=O)NCCN3CCC(Cc4ccccc4)CC3)cnn2-c2cccc(Cl)c2)CC1	-14%	i	x	x	x	-31
CCOc1ccc(S(=O)(=O)N2CCN(c3ccc(Cl)c(Cl)c3)CC2)c2ccccc12	-13%	-23%	x	x	0%	-9
Cc1ccc2c(c1C)NC(=O)CC2c1ccc(Cl)cc1Cl (stereo unspecified)	-12%	-5%	x	x	-7%	3
COc1ccc(CCNC(=O)CCCn2c(=O)c3cccn3c3ccc(F)cc32)cc1OC	10%	i	x	x	x	9
COc1cc(N)c(Cl)cc1C(=O)CCC1CCN(CCNS(C)(=O)=O)CC1	38µM*!	x	x	x	x	x
CCOc1ccc(NS(=O)(=O)c2ccc(NS(C)(=O)=O)cc2)cc1	-15%	-83%[57.5 µM]	-1%	0	1%	-8
O=C(NCCc1c[nH]c2ccccc12)c1cnc2n(c1=O)CCS2	0%	-29%	-1%	-14	2%	-9
C=C1CCN(C(Cc2ccccc2)C(=O)Nc2ccc(OC)cc2)S(=O)(=O)c2ccccc21 (stereo unspecified)	-6%	x	x	x	x	x
O=C(N/N=C/c1[nH]c2ccccc2c1Cl)c1cccc(Br)c1	14%	i	0%	3	-11%	-1

Bioassay records from PubChem BioAssay.
